Results from PubChem BioAssay (NCI).
Compounds without any hit were thinned out: in the full panel of roughly 83,000, 20% have a hit.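 Negative percent growth values reflect cell death: -40 means 40% of the cells present at the start died, and -100 means all died.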 Active and inactive are the calls of the source. Rule for the calls: active = growth percent below 10; inactive = the rest.

Legend:
Experiment in all cases: NCI-60 one-dose screen, 48 h (100 = growth as untreated, 0 = no growth, -100 = all killed)
Settings in all cases: 10 µM unless noted
NCI-H23 lung = tested on: NCI-H23 lung
NCI-H226 lung = tested on: NCI-H226 lung
NCI-H322M lung = tested on: NCI-H322M lung
HOP-62 NSCLC = tested on: HOP-62 NSCLC
HOP-92 NSCLC = tested on: HOP-92 NSCLC
NCI-H522 lung = tested on: NCI-H522 lung
A549/ATCC NSCLC = tested on: A549/ATCC NSCLC
786-0 renal = tested on: 786-0 renal
COLO 205 colon = tested on: COLO 205 colon
NCI-H460 lung = tested on: NCI-H460 lung

Measured: growth

CCCCCCCCCNCCCCCCCCC
inactive: NCI-H23 lung 40.4% | NCI-H226 lung 69.6% | NCI-H322M lung 113% | HOP-62 NSCLC 76.3% | A549/ATCC NSCLC 99.3% | 786-0 renal 66.5%
active: HOP-92 NSCLC 8.18% | NCI-H522 lung -3.05% | COLO 205 colon -92.8%

C=CCC(=O)N[C@H](/C=C/C(=O)O)Cc1ccc(-c2cc(Cl)cc(Cl)c2)cc1
inactive: NCI-H23 lung 92.7% | NCI-H226 lung 86.2% | NCI-H322M lung 101% | HOP-62 NSCLC 82% | HOP-92 NSCLC 96.4% | NCI-H522 lung 70.7% | A549/ATCC NSCLC 76.9% | 786-0 renal 98.4% | COLO 205 colon 95.7%

Cc1cc(O)cc(-c2c(-c3ccnc(-c4cccnc4)c3)cnn2C)c1
inactive: NCI-H23 lung 93.6% | NCI-H226 lung 69.5% | NCI-H322M lung 66.6% | HOP-62 NSCLC 67.2% | HOP-92 NSCLC 42.7% | NCI-H522 lung 46.9% | A549/ATCC NSCLC 78.1% | 786-0 renal 67.7% | COLO 205 colon 84.6%

Cc1cc(C2(c3ccc(O)c(C)c3)OS(=O)(=O)c3ccccc32)ccc1O
inactive: NCI-H23 lung 101% | NCI-H226 lung 97.9% | NCI-H322M lung 103% | NCI-H460 lung 103% | HOP-92 NSCLC 78.6% | NCI-H522 lung 115% | A549/ATCC NSCLC 101% | 786-0 renal 112% | COLO 205 colon 96.3%

CC12O[C@H](C[C@@H](OC(=O)CCC(=O)O)[C@H]1O)n1c3ccccc3c3c4c(c5c6ccccc6n2c5c31)C(=O)NC4=O
inactive: NCI-H23 lung 12.3% | NCI-H322M lung 34.3% | HOP-62 NSCLC 13.5% | NCI-H522 lung 21% | A549/ATCC NSCLC 13.8% | 786-0 renal 36.8%
active: NCI-H226 lung 9.15% | HOP-92 NSCLC 7.85% | COLO 205 colon -16.4%

Cc1ccc(-c2cc3c(SCC(=O)Nc4cc(C(F)(F)F)ccc4Cl)nccn3n2)cc1
inactive: NCI-H23 lung 74.2% | NCI-H226 lung 54% | NCI-H322M lung 31% | HOP-62 NSCLC 43.3% | HOP-92 NSCLC 28.6% | NCI-H522 lung 42.7% | A549/ATCC NSCLC 36% | 786-0 renal 54.7% | COLO 205 colon 27%

CN(c1ncccc1CNc1nc(Nc2ccc3c(c2)CC(=O)N3)ncc1C(F)(F)F)S(C)(=O)=O
active: NCI-H23 lung -18.1% | NCI-H226 lung 8.79% | NCI-H322M lung -11.3% | HOP-62 NSCLC -13.3% | HOP-92 NSCLC 2.42% | NCI-H522 lung -22.4% | A549/ATCC NSCLC 2.18% | COLO 205 colon -85.6%
inactive: 786-0 renal 11.3%

Cc1cc(C)n(CC(=O)Nc2ccc(-c3nc4ccccc4s3)cc2)n1
inactive: NCI-H23 lung 93.8% | NCI-H226 lung 100% | NCI-H322M lung 99.9% | HOP-62 NSCLC 105% | HOP-92 NSCLC 97.7% | NCI-H522 lung 103% | A549/ATCC NSCLC 94.7% | 786-0 renal 106% | COLO 205 colon 112%

COc1ccc2c(OCc3nnc4ccc(-c5ccccc5)nn34)ccnc2c1
inactive: NCI-H23 lung 70.2% [2.5 µM] | NCI-H226 lung 84.7% [2.5 µM] | NCI-H322M lung 92% [2.5 µM] | HOP-62 NSCLC 77.5% [2.5 µM] | HOP-92 NSCLC 98.7% [2.5 µM] | NCI-H522 lung 85.8% [2.5 µM] | A549/ATCC NSCLC 94.1% [2.5 µM] | 786-0 renal 93.7% [2.5 µM] | COLO 205 colon 95.3% [2.5 µM]

COC(=O)[C@H](Cc1ccc(O)cc1)NC(=O)[C@@H](OC)[C@@H]1Cc2cc3cc(OC4CC(OC5CC(O)C(O)C(C)O5)C(O)C(C)O4)c(C)c(O)c3c(O)c2C(=O)[C@H]1OC1CC(OC2CC(OC3CC(C)(O)C(O)C(C)O3)C(O)C(C)O2)C(O)C(C)O1 (some centres undefined)
inactive: NCI-H322M lung 11.1% | HOP-62 NSCLC 19.3% | HOP-92 NSCLC 12.2%
active: NCI-H23 lung -38.6% | NCI-H226 lung -17.6% | NCI-H522 lung -19.5% | A549/ATCC NSCLC 4.32% | 786-0 renal 1.98% | COLO 205 colon -22.8%

COC(=O)[C@]12CC[C@@H](C)[C@H](C)[C@@H]1C1=CC[C@@H]3[C@@]4(C)C[C@@H](OC(=O)/C=C/c5ccccc5)[C@H](O)[C@@](C)(CO)[C@@H]4[C@H](O)C[C@@]3(C)[C@]1(C)CC2
active: NCI-H23 lung 4.71% | NCI-H226 lung 0.734% | HOP-92 NSCLC -3.66% | NCI-H522 lung -59.6% | A549/ATCC NSCLC 5.1% | 786-0 renal -29% | COLO 205 colon -58.6%
inactive: NCI-H322M lung 37.9% | HOP-62 NSCLC 11.6%

CC1(/C=N/NC(N)=S)NC(=O)NC1=O (centres undefined)
inactive: NCI-H23 lung 98% | NCI-H226 lung 95.1% | NCI-H322M lung 107% | HOP-62 NSCLC 78.5% | HOP-92 NSCLC 92.5% | NCI-H522 lung 71.2% | A549/ATCC NSCLC 72.4% | 786-0 renal 105% | COLO 205 colon 98.7%

CC(C)(C)c1cnc(CSc2cnc(NC(=O)C3CCNCC3)s2)o1
inactive: 786-0 renal 12%
active: NCI-H23 lung -22.2% | NCI-H226 lung 3.09% | NCI-H322M lung 5.62% | HOP-62 NSCLC -16.2% | HOP-92 NSCLC -8.65% | NCI-H522 lung -24.8% | A549/ATCC NSCLC 1.61% | COLO 205 colon -45.3%

COC(=O)CCCNc1c(-c2c(O)c(O)cc3c(O)c(-c4c(C)cc5c(-c6nc7ccccn7c6NCCCC(=O)OC)c(O)c(O)cc5c4O)c(C)cc23)nc2ccccn12
active: NCI-H23 lung 6.48% | NCI-H522 lung 1.98%
inactive: NCI-H226 lung 64.8% | NCI-H322M lung 93.2% | HOP-62 NSCLC 37.1% | HOP-92 NSCLC 55.3% | A549/ATCC NSCLC 23.4% | 786-0 renal 67.6% | COLO 205 colon 87%

COc1ccc(F)c(F)c1C(=O)c1cnc(NC2CCN(S(C)(=O)=O)CC2)nc1N
inactive: 786-0 renal 14.4%
active: NCI-H23 lung -36.5% | NCI-H226 lung 3.23% | NCI-H322M lung 2.76% | HOP-62 NSCLC -24.7% | HOP-92 NSCLC -8.59% | NCI-H522 lung -29.5% | A549/ATCC NSCLC 3.28% | COLO 205 colon -79.7%

O=C(NC[C@H](O)CO)c1ccncc1Nc1ccc(I)cc1F
active: HOP-92 NSCLC -25.4% | COLO 205 colon -8.7%
inactive: NCI-H23 lung 15.9% | NCI-H226 lung 50.2% | NCI-H322M lung 19.8% | HOP-62 NSCLC 23.7% | NCI-H522 lung 51.6% | A549/ATCC NSCLC 32.2% | 786-0 renal 70.2%
